Patent US10344301, “Mutants of the bacteriophage lambda integrase” (AGENCY FOR SCIENCE, TECHNOLOGY AND RESEARCH)

T1: I43F C2 integrase (Bacteriophage lambda, UniProt P03700 SEQ:1-356, I43F)
T1 sequence: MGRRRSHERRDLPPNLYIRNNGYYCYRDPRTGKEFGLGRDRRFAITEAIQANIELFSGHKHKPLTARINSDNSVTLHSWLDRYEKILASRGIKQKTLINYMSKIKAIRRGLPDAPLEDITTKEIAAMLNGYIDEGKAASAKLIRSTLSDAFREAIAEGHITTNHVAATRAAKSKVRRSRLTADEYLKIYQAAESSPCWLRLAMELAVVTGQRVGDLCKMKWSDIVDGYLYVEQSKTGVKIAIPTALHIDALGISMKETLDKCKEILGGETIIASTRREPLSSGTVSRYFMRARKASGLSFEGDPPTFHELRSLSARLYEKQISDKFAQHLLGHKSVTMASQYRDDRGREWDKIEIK

B1: attH4X ; attP4X (dsDNA ; dsDNA)
DNA 1: ACGCTTTATTTCATTAAGTTG
DNA 2: CAACTTAATGAAATAAAGCGT
DNA 3: CAGCTTTATTTCATTAAGTTG
DNA 4: CAACTTAATGAAATAAAGCTG
B2: attH ; attPH (dsDNA ; dsDNA)
DNA 1: CTGCTTTCTTATACCAAGTGG
DNA 2: CCACTTGGTATAAGAAAGCAG
DNA 3: CAGCTTTCTTATACCAAGTTG
DNA 4: CAACTTGGTATAAGAAAGCTG
B3: attB ; attP (dsDNA ; dsDNA)
DNA 1: CTGCTTTTTTATACTAACTTG
DNA 2: CAAGTTAGTATAAAAAAGCAG
DNA 3: CAGCTTTTTTATACTAAGTTG
DNA 4: CAACTTAGTATAAAAAAGCTG

molecular target: T1, I43F C2 integrase; experiment: IVT; E319G removed from C3; conditions: tags: PURExpress IVT

Binding signal, ~3 fold reduced vs C3:
B1
B2
B3
